# Screens deposited in PubChem by National Center for Advancing Translational Sciences (NCATS).
# Compounds with a hit are over-represented: about 2.8% of the library has one in this group of screens.
# HepG2 tox – counter-screen for TGF-b inhibitors: cytotoxicity in HepG2 cells; actives 0.76% (n = 410,000); Potency, µM (top dose mostly 46.1 µM), for the others: at the top dose activity change, negative = cytotoxicity, most hits filed as cytotoxic; HepG2 CAGA-GFP viability, ATP luminescence, 18 h; AID 588856; further: potency means the concentration at half of the fitted maximal effect
#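 CellTiter-Glo luminescence gave cytotoxicity after 18 hours at 37 degrees C. The cells were HepG2 CAGA-GFP in 1% FBS DMEM, stimulated with 500 pg/mL TGF-beta after compound addition. %Activity was normalised to no-cell wells (complete cell-killing) and DMSO (no toxicity), and curves were fitted and classified.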
# ATXN viability – reduces viability in counter-screen for ATXN expression inhibitors. S2 cells (HEK-293 line with an ATXN2-luciferase reporter) viability, CellTiter-Fluor protease fluorescence, 24 h. Potency, µM (top dose mostly 56.7 µM), most hits filed as cytotoxic. actives 0.49% (n = 400,000); further: potency means the concentration at half of the fitted maximal effect; nearly all actives have a fitted effect of over 40% in size
# CtBP-E1A inh – CtBP/E1A binding inhibition. AlphaScreen GST-E1A/His-CtBP binding, 1536-well; active compounds read low. actives 0.49% (n = 340,000). activity change, % (concentration not given with the values); in the data active means activity change below about -65%; inconclusive means mostly about -30% to -63%; further: on the % scale 0 is the no-effect control and ±100 the full control effect
#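 GST-E1A and His-tagged CtBP (125 nM each as 5X stock) were preincubated with pin-transferred compound for 2 h at 37 °C in the dark, then glutathione donor and nickel acceptor beads were added for 1 h before AlphaScreen reading.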
# Six1-Eya2 inh – Six1/Eya2 interaction inhibition | Q15475+O00167 | AlphaScreen GST-Six1/His-Eya2 binding, biochemical; active compounds read low | activity change, % (no concentration beside the values) | actives 0.56% (n = 360,000) | AID 651725; in the data active means activity change below about -65%; inconclusive means mostly about -30% to -63%; further: on the % scale 0 is the no-effect control and ±100 the full control effect
# Target sequence (O00167 whole entry, looked up): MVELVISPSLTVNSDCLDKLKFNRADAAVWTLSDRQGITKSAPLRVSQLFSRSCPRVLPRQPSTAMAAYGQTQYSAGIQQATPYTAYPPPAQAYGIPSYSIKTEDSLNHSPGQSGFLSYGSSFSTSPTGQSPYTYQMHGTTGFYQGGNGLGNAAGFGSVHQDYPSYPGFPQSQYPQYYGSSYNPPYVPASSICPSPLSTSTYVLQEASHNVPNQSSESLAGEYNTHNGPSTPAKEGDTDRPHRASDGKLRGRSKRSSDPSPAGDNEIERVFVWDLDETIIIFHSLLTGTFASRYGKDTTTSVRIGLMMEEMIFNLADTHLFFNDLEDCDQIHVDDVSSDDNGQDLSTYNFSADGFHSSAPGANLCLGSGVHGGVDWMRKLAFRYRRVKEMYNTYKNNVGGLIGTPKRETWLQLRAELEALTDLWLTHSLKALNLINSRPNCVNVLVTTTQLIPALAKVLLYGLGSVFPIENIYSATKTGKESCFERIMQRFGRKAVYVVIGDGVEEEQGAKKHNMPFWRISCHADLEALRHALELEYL
# Target sequence (Q15475 whole entry, looked up): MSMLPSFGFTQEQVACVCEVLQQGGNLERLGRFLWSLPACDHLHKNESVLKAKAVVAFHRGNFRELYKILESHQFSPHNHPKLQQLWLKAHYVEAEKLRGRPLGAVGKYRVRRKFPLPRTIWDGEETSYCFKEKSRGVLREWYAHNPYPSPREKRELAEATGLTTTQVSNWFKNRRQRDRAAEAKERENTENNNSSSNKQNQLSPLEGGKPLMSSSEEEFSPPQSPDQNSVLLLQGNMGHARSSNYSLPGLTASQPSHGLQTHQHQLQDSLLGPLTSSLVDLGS
#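 Homogeneous AlphaScreen proximity assay pairing GST-Six1 with His-tagged Eya2 (added as 5X mix: 250 nM and 500 nM) in 50 mM Tris pH 8.0, 300 mM NaCl, 1 mM TCEP. Glutathione donor and nickel acceptor beads; 1 h, 37 °C, dark.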
# TGFb inhibitor – TGF-b pathway inhibition; HepG2 CAGA-GFP TGF-b/SMAD3 reporter, GFP fluorescence, 18 h; TGF-beta stimulated, 500 pg/mL final; Potency, µM (top dose mostly 46.1 µM), without a hit: at the top dose activity, negative = inhibition, actives largely listed as inhibitors; actives 1.2% (n = 410,000); further: potency means the concentration at half of the fitted maximal effect; on the % scale 0 is the no-effect control and ±100 the full control effect; nearly all actives have a fitted effect of over 65% in size
#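 Using HEPG2 CAGA-GFP reporter cells at 1000 cells/well, we pinned test compounds, stimulated with recombinant TGF-beta (500 pg/mL final) and measured total well GFP after 18 h.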
# ATXN2 expr inh – inhibitors of ATXN2 expression. HEK-293 ATXN2-luciferase reporter, luminescence, 24 h. actives 0.72% (n = 360,000). Potency, µM (series often up to 57 µM), without a hit: top-dose activity change, negative = inhibition, actives largely listed as inhibitors. AID 1745845; further: potency means the concentration at half of the fitted maximal effect; on the % scale 0 is the no-effect control and ±100 the full control effect; nearly all actives have a fitted effect of over 55% in size
#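 qHTS (up to 57 uM final) was run with 24 h compound exposure of reporter cells at 37 °C. Each well was multiplexed: SteadyGlo luminescence measured ATXN2-luciferase expression after a fluorogenic Gly-Phe-AFC viability readout (25 uM final).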
# Active calls of the source: *; i = inactive; ? = inconclusive; nt = not tested or not shown; ! = a repeat was not active; [ ] = dose if it differs, or a comment. Unless noted, the call rests on the fitted dose curve; in most records, active means well fitted curve in the direction sought with a large enough effect; inconclusive means small, poorly fitted or top-dose-only effect, or another doubt; inactive means no such curve, though single readings can be large; an effect the other way counts as inactive or inconclusive.
SMILES,HepG2 tox,ATXN viability,CtBP-E1A inh,Six1-Eya2 inh,TGFb inhibitor,ATXN2 expr inh
O=S(=O)(c1ccccc1)c1nc(-c2ccc(F)cc2)oc1N1CCCCCC1,-7%,?,nt,nt,?,-23%
COc1ccccc1C(=O)NCCc1csc(-c2ccc(C(F)(F)F)cc2)n1,-61%,nt,nt,nt,8.9µM*,nt
Cc1ccc(Cl)cc1NC(=O)Cn1c(=O)n(CCC(=O)N2CCc3ccccc3C2)c(=O)c2ccccc21,-3%,i,nt,nt,6%,0%
O=C(Nc1nc(-c2ccccn2)cs1)C1CC(=O)N(c2ccc3c(c2)OCCO3)C1 (configuration not stated),-28%,i,0,-86*,8%,-2%
CC1(C)S[C@@H]2[C@H](NC(=O)C(C(=O)O)c3ccsc3)C(=O)N2[C@H]1C(=O)O (some centres not stated),nt,i,nt,nt,nt,nt
O=c1c2cc(F)ccc2sn1-c1ccccc1,-94%,13µM*,-2,-3,11µM*,?
C=C1C(=O)O[C@@H]2[C@H]3O[C@]3(C)CC/C=C(\C)CC[C@@H]12,13µM*,i,0,2,13µM*,14%
Cc1cnc(Nc2ccc(F)cc2Cl)nc1-c1c[nH]c(C(=O)N[C@H](CO)c2cccc(Cl)c2)c1,nt,nt,nt,nt,nt,24µM*
CCN(CC)CCN(C)C(=O)c1ccc(-c2ccccc2)nc1N(C)C,nt,i,nt,nt,nt,nt
Cc1ccc2nc3ccc(N4CCCC4)nn3c(=O)c2c1,-16%,i,-8,-8,-27%,38%
CN(C)c1ccc(CN2CCC(C(=O)NC(c3ccc(F)cc3)c3ccc4ccccc4n3)CC2)cc1 (configuration not stated),-84%,?,?,-66*,?,?
COCCNc1nc(-c2ccccc2)nc2ccccc12,-18%,i,6,2,-12%,-8%
Cc1cc(C(=O)COC(=O)c2ccccc2O)c(C)n1Cc1cccs1,-3%,i,1,-7,-37%,0.71µM*
CCOc1cccc(C2C=C(c3ccc4c(c3)OCO4)NC(c3ccc(F)cc3)N2)c1O (configuration not stated),-41%,nt,nt,nt,?,nt
CC1=NN(c2ccc([N+](=O)[O-])cc2)C(=O)/C1=C\N(C)C,4.5µM*,i,-14,-16,0%,11%
COc1cc(C2CC(=O)Nc3c2c(=O)[nH]c2nc4ccccc4n32)ccc1O (configuration not stated),-6%,i,nt,nt,10%,3%
O=C(CCN1CCN(c2ccccc2)CC1)N/N=C/c1ccccc1O,1%,i,7,-70*,?,27µM*
COc1ccc(CC(=O)Nc2ccc(OC(C)=O)cc2C(=O)O)cc1,1.1µM*,i,nt,1,0%,nt
CC(C)OC(=O)c1cccc(C(=O)Oc2ccccc2)n1,19%,i,13,0,0%,1%
OC1CCC(Nc2ncc3nc(Nc4c(F)cc(F)cc4F)n([C@@H]4CCOC4)c3n2)CC1 (some centres not stated),nt,nt,nt,nt,nt,-13%
FC(F)(F)c1cc(CCN2CCNC[C@H]2Cc2cccc3ccccc23)cc(C(F)(F)F)c1,-104%,40µM*,1,0,?,?
CCOC(=O)CN(C)C(=O)c1cnn(-c2ncc3c(n2)-c2ccccc2CCC3)c1C,nt,i,nt,nt,nt,nt
CSc1ccc(CCNC(=O)CCc2nnc3ccc(N4CCOCC4)nn23)cc1,-16%,i,-17,10,-2%,1%
CCC1=NN(C(=O)c2ccccc2Br)C(O)(c2ccc(Br)cc2)C1 (configuration not stated),3%,i,nt,7,-9%,nt
O=C(N/N=C/c1ccccn1)c1ccncc1,3%,i,nt,-75*,7%,nt
SMILES,HepG2 tox,ATXN viability,CtBP-E1A inh,Six1-Eya2 inh,TGFb inhibitor,ATXN2 expr inh
O=C(NCCCNCCCNC(=O)c1ccc(/C=N/O)nc1)c1ccc(/C=N/O)nc1,-16%,i,nt,-87*,-19%,nt
Cc1ccc2c(c1)Oc1ccc(NC(=O)CCl)cc1C(=O)N2,8.9µM*,10µM*,10,-3,14µM*,?
CC(=NNC(=S)Nc1ccccc1Cl)c1ccccn1,3%,?,-66*,-90*,?,?
OC(CCCN1CCC(O)(c2ccc(Cl)cc2)CC1)c1ccc(F)cc1 (configuration not stated),-42%,i,0,3,4%,-20%
COc1cccc(CNC(=O)c2cnn(-c3ncc4c(n3)-c3ccccc3CCC4)c2C)c1OC,nt,i,nt,nt,nt,nt
COc1ccc(C(CCNCc2ccc(OC(C)C)cc2)C(C)C)cc1 (configuration not stated),22µM*,?,8,4,?,?
COc1ccc(OC)c(S(=O)(=O)N2CC=C(c3c(C)n(CC(=O)N4CCCC4)c4ccccc34)CC2)c1,-65%,i,nt,nt,?,-10%
CC(C)c1cc(C(=O)N2Cc3ccc(CN4CCN(C)CC4)cc3C2)c(O)cc1O,nt,nt,nt,nt,nt,0.22µM*
COc1cccc(Cc2nc3ccccc3nc2SCC(=O)N2CCc3ccccc32)c1,0%,nt,nt,nt,-14%,nt
O=C(O)c1cc(/C=N\O)ccc1OCc1ccccc1,0%,?,3,0,-4%,6%
CCCCN1C(=O)C(=O)N(CC(=O)Nc2ccccc2C(=O)OCC)C1=O,13%,i,-98*,0,22%,5%
COc1cc(OC)nc(C(NC(=O)C2CCN(Cc3ccc(N(C)C)cc3)CC2)c2ccc(F)cc2)n1 (configuration not stated),-6%,i,-4,-12,-1%,0%
COc1ccc2c(c1)CCc1c(C(=O)Nc3ccn(Cc4ccc(C)cc4)n3)noc1-2,-39%,18µM*,4,0,-17%,10µM*
Cc1cc(C)c(O)c(-c2n[nH]c3c2C(c2cccc(O)c2)N(Cc2ccco2)C3=O)c1 (configuration not stated),-98%,28µM*,-14,-9,?,-25%
C[C@@H](c1ccccc1)N1C[C@H](COCc2ccccc2)Oc2cc(N3CC[C@H](N(C)C)C3)ccc2S1(=O)=O,nt,16µM*,?,-28,nt,?
Clc1cc(Br)ccc1OCCCNCc1ccccc1,13µM*,i,10,19,11µM*,-18%
O=C(N/N=C/c1cc(Cl)cc([N+](=O)[O-])c1O)c1ccc2c(c1)OCO2,-29%,?,?,-20,-23%,?
Cc1nnc(N/N=C/c2ccccc2O)n1N,-31%,?,-87*,-78*,?,-18%[11.3 µM]
